“And” between values parts separate entries of the source, which are not always exact repeats. Equal entries are not always repeated.
The compounds below were run against Integrin beta-1 (Homo sapiens) + Integrin alpha-4 (Homo sapiens) (UniProt P13612+P05556) (assay: inhibition of HUTS-21 binding to VLA-4, pilot screen, VLA-4 allosteric modulator project, U937 cells, HUTS-21 mAb, flow cytometry, validation set (AID 2674;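 note: antibody binding induced by the VLA-4 ligand LDV present at three times its Kd; 0% = LDV ligand with antibody and no compound and 100% = antibody without LDV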)). Conditions: HUTS-21 LIBS mAb binding, at 6.7 µM, hits give high values, binding induced by LDV ligand;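 active = inhibition above 50%, about 3 SD of the validation set; inactive = the rest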.
Chain of Integrin beta-1 (Homo sapiens) + Integrin alpha-4 (Homo sapiens) (P05556 whole entry, looked up): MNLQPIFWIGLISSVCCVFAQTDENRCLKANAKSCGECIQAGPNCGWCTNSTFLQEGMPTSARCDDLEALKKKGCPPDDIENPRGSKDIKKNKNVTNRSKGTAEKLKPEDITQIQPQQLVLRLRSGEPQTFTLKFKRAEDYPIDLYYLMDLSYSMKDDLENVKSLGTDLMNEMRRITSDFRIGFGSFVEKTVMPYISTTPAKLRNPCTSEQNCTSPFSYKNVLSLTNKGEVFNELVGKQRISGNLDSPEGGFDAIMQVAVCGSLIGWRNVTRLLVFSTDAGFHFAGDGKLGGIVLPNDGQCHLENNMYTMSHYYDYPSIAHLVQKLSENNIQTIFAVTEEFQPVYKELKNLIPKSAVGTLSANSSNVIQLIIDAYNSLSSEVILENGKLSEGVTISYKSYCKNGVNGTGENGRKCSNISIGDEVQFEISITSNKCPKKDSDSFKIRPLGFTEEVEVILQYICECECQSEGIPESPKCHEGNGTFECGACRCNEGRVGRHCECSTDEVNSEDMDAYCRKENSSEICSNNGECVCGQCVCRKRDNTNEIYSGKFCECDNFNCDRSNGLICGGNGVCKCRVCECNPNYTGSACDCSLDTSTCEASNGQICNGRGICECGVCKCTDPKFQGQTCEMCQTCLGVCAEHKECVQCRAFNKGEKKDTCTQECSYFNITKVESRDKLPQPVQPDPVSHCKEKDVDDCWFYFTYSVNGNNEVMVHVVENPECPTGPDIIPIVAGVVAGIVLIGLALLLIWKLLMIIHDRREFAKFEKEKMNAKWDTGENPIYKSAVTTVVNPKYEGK
Chain of Integrin beta-1 (Homo sapiens) + Integrin alpha-4 (Homo sapiens) (P13612 whole entry, looked up): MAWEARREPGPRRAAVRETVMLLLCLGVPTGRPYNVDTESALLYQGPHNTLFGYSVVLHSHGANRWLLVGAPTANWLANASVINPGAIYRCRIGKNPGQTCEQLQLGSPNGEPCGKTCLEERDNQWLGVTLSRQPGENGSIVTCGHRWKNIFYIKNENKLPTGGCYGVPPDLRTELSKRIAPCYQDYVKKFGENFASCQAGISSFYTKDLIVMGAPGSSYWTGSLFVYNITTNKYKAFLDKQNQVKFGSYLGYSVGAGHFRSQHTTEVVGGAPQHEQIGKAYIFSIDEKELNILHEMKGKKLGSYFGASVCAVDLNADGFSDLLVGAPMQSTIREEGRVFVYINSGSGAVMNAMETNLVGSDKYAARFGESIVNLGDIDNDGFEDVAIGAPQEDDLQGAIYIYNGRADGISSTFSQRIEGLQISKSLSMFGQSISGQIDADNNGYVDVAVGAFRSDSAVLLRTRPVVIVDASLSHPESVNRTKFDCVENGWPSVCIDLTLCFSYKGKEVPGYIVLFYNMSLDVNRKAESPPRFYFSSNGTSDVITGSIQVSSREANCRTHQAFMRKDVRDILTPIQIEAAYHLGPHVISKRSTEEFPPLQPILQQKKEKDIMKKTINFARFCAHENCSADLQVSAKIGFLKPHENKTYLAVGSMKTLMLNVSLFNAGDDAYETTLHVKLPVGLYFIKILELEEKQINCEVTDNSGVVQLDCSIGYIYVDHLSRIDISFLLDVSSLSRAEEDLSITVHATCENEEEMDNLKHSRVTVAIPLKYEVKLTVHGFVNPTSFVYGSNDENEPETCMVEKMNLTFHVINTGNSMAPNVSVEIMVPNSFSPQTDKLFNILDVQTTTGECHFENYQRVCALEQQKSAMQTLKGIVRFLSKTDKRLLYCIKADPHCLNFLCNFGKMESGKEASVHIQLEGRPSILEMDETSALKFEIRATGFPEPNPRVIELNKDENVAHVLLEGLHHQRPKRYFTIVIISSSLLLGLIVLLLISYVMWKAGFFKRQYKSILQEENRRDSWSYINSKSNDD

inhibition, inactive:
COc1cc(C2NCCc3c2[nH]c2ccccc32)ccc1OC(C)C (stereo unspecified) 5.61%
O=C(CSCc1ccccc1)NCCCN1CCOCC1 12.3%
O=C(N1CCCCC1)C1(c2ccccc2)CCOCC1 -3.16%
CCCC(=O)O[C@]1(C(=O)COC(C)=O)CC[C@H]2[C@@H]3C[C@H](F)C4=CC(=O)C=C[C@]4(C)[C@@]3(F)[C@@H](O)C[C@@]21C -13.2%
O=c1ccc2c(o1)/C(=C/C=C(Cl)Cl)CCC2 -7.25%
COc1cc(Cc2cnc(N)nc2N)cc(OC)c1OC -113% and 1.62%
O=C(CC(NC(=O)OCc1ccccc1)C(=O)O)OCc1ccccc1 (stereo unspecified) 18.2%
O=c1c(-c2ccccc2)c(O)c2cccc3c2n1CCC3 1.44%
O=C(O)C1CCN(C(=O)COc2ccc3c4c(c(=O)oc3c2)CCC4)CC1 6.55%
CCOC(=O)c1cccc(P(C)(C)=O)c1 5.77%
O=C(O)c1cc2cc(F)ccc2[nH]1 -15%
O=C(O)c1ccccc1C(=O)OCCCCOC(=O)c1ccccc1C(=O)O -0.45%
Cn1nc(-c2ccc(Cl)cc2)nc2c(=O)n(C)c(=O)nc1-2 -12.2%
O=c1[nH]c(=O)n([C@H]2C[C@H](O)[C@@H](CO)O2)cc1C(F)(F)F -11.9%
COc1ccc(-c2cc(C(=O)N3CCOCC3)c3cc(C)ccc3n2)cc1 -8.78%
Cc1ccc2c(c1)c1c3n2CCCN(Cc2ccccc2)C3CCC1 (stereo unspecified) -27.7%

Reference: PubChem BioAssay
